For assay [1], the target named is Estrogen receptor beta (Homo sapiens) (UniProt Q92731). As to the kind of experiment: qHTS assay to identify small molecule antagonists of the estrogen receptor beta (ER-beta) signaling pathway (AID 1259378; active means well fitted inhibition curve with a large enough effect in the signal ratio in the repeat runs, not every such curve was filed as active; the % refers to the signal ratio; further: potency means the concentration at half of the fitted maximal effect). Put shortly:
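Antagonist mode: compounds added to beta-lactamase reporter HEK293T ER-beta-UAS cells stimulated with E2 (1nM final), 16 hr at 37C. LiveBLAzer B/G FRET substrate, 2 hours room temperature, fluorescence read-out.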

The nature of assay [2]: qHTS assay to identify small molecule agonists of the androgen receptor (AR) signaling pathway in the presence of an antagonist - cell viability counter screen (AID 1259379). Further: nearly all actives have a fitted effect of over 25% in size. Further: potency means the concentration at half of the fitted maximal effect. On activity change, negative = cytotoxicity: series mostly up to about 92 µM. In a few lines: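 MDA-kb2 human breast carcinoma cells (stable MMTV-luciferase, AR/GR responsive) were seeded 3,000 cells/well, pre-incubated 5 hr at 37C without CO2, then given 3.0uM nilutamide and compounds at 15 concentrations for 16 hr. Viability was read by CellTiter-Fluor fluorescence.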
In general terms: Quantitative high-throughput screening tests each substance at several concentrations.

Assay [3] can be described thus: qHTS assay to identify small molecule agonists of the estrogen receptor beta (ER-beta) signaling pathway - cell viability counter screen (AID 1259380). Further: nearly all actives have a fitted effect of over 30% in size. Further: potency means the concentration at half of the fitted maximal effect. Put shortly: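 ER-beta-UAS-bla HEK293T cells in medium with 2% charcoal-stripped FBS were preincubated 6 hr at 37C, dosed with compound in DMSO for 16 hr, then after the bla read, CellTiter-Glo was added for 30 min at room temperature; luminescence recorded.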

Assay [4] can be described thus: qHTS assay to identify small molecule antagonists of the estrogen receptor beta (ER-beta) signaling pathway - cell viability counter screen (AID 1259382). Further: nearly all actives have a fitted effect of over 55% in size. Further: potency means the concentration at half of the fitted maximal effect.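 On activity change, negative = cytotoxicity: HEK293T cells carrying ER-beta-UAS-bla reporter stimulated with estradiol; series mostly up to about 92 µM.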 Put shortly:
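ER-beta-UAS-bla HEK293T cells (2,000/well, 2% charcoal-stripped FBS) were pre-incubated 6 hr at 37C, then given compound plus 1nM final 17-beta-estradiol for 16 hr. Viability was read in the same wells by CellTiter-Glo luminescence after 30 min at room temperature.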

For assay [5], the target named is Estrogen receptor (Homo sapiens) (UniProt P03372). Nature of the assay: qHTS assay to identify small molecule agonists of the estrogen receptor alpha (ER-alpha) signaling pathway in the presence of an antagonist (AID 1259383; calls by dose curve; further: top concentration of the series differs between compounds; nearly all actives have a fitted effect of over 15% in size). In a few lines:
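VM7Luc4E2 cells (endogenous full-length ER-alpha, 4×ERE-luciferase) were precultured 5 days in phenol red-free medium with 10% charcoal-stripped FBS, given 10.0nM ICI-182,780 (final), then treated with compounds at 15 concentrations for 22hr at 37C; luminescence read with ONE-Glo.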

Assay [6] in a line: qHTS assay to identify small molecule agonists of the estrogen receptor alpha (ER-alpha) signaling pathway in the presence of an antagonist - cell viability counter screen (AID 1259386).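 Further: cells exposed to compounds for 22 h at 37 °C before the viability read; nearly all actives have a fitted effect of over 30% in size.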 Further: potency means the concentration at half of the fitted maximal effect. On activity change, negative = cytotoxicity: series mostly up to about 92 µM. In a few lines: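 VM7Luc4E2 cells (endogenous full-length ER-alpha, 4×ERE-luciferase) were held 5 days in phenol red-free medium with 10% charcoal-stripped FBS, plated, then given 10.0nM ICI-182,780 and compounds at 15 concentrations for 22hr at 37C; viability read by CellTiter-Fluor fluorescence.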

The target in assay [7] is Progesterone receptor (Homo sapiens) (UniProt P06401). As to the kind of experiment: qHTS assay to identify small molecule agonists of the progesterone receptor (PR) signaling pathway (AID 1346784; calls by dose curve; further: nearly all actives have a fitted effect of over 30% in size). Put shortly: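 PR-UAS-bla HEK 293T cells (beta-lactamase reporter under UAS) in 2% charcoal-stripped FBS, dosed with 23 nL compound after 6 hr, incubated 16hr at 37C. LiveBLAzer B/G FRET substrate added, fluorescence read after 2 hours.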
Chain of Progesterone receptor (Homo sapiens) (P06401 whole entry, looked up): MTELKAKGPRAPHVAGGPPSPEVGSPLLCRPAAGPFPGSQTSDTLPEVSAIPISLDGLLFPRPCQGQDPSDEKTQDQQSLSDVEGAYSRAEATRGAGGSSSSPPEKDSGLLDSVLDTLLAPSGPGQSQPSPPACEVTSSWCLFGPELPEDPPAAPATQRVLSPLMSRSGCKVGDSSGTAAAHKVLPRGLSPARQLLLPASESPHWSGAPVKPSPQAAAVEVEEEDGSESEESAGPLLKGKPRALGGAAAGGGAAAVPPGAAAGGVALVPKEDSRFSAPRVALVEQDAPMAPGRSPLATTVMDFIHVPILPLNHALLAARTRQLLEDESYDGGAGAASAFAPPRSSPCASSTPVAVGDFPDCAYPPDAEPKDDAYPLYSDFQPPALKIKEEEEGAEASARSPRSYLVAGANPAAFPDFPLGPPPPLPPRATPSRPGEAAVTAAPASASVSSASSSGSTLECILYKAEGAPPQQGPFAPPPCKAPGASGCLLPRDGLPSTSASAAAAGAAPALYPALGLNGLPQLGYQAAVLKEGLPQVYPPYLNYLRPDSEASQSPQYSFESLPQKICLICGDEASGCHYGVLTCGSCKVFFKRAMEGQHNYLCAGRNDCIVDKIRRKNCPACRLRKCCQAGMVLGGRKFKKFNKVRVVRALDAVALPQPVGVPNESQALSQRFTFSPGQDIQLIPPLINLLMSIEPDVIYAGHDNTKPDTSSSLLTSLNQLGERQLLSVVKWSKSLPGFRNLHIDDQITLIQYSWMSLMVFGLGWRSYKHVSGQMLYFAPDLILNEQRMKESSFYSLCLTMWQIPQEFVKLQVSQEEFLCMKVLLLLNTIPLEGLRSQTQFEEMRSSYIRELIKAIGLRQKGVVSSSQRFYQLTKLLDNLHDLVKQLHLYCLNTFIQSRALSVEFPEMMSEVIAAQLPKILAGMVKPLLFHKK

Assay [8] has the same target. As to the kind of experiment: qHTS assay to identify small molecule antagonists of the progesterone receptor (PR) signaling pathway (AID 1346795; active means well fitted inhibition curve with a large enough effect in the signal ratio in the repeat runs, not every such curve was filed as active; the % refers to the signal ratio; further: potency means the concentration at half of the fitted maximal effect). Put shortly: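 PR-UAS-bla HEK293T cells with beta-lactamase reporter under UAS control, in 2% charcoal-stripped FBS, treated with compounds plus 1 nM promegestone (R5020, final) for 16 hr at 37C. Read-out: FRET beta-lactamase substrate fluorescence after 2 hr at room temperature.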

A short description of assay [9]: qHTS assay to identify small molecule antagonists of the progesterone receptor (PR) signaling pathway - cell viability counter screen (AID 1346798). Further: nearly all actives have a fitted effect of over 50% in size. Further: potency means the concentration at half of the fitted maximal effect. On activity change, negative = cytotoxicity: series mostly up to about 92 µM. Put shortly:
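PR-UAS-bla HEK293T cells, 3,000/well in 2% charcoal-stripped FBS medium, dosed with compounds plus R5020 agonist and incubated 16 h at 37C. Viability then measured in the same wells by CellTiter-Glo luminescence after 30 min at RT.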

Assay [10] in a line: qHTS assay to identify small molecule agonists of the progesterone receptor (PR) signaling pathway - cell viability counter screen (AID 1346799; calls by dose curve; further: nearly all actives have a fitted effect of over 45% in size). Put shortly: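 Counter screen in the PR-UAS-bla HEK293T wells (2% charcoal-stripped FBS, 16 h compound exposure at 37 C) after the bla read. CellTiter-Glo added, 30 min at room temperature, luminescence read as cell viability.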
A short description of assay [11]: qHTS assay to identify small molecule antagonists of the TGF-beta/Smad signaling pathway - cell viability counter screen (AID 1346824). Further: nearly all actives have a fitted effect of over 50% in size. Put shortly:
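Cytotoxicity counter-screen run in the same wells as the beta-lactamase Smad reporter read: CellTiter-Glo luminescence after 30 min at room temperature. HEK 293T SBE-bla cells had 5 hr compound exposure at 37 C with TGF-beta1 (0.25 ng/mL stock).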

Assay [12] in a line: qHTS assay to identify small molecule agonists of the TGF-beta/Smad signaling pathway - cell viability counter screen (AID 1346829). Further: nearly all actives have a fitted effect of over 45% in size. Further: potency means the concentration at half of the fitted maximal effect. On activity change, negative = cytotoxicity: top concentration of the series differs between compounds. In a few lines: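 Cytotoxicity counter screen: CellTiter-Glo luminescence (30 min, room temperature) measured in the SBE-bla HEK 293T reporter wells after 5 hr compound treatment at 37 C and the 2 hr substrate step.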
Assay [13] is described as follows: qHTS assay to identify small molecule agonists of the TGF-beta/Smad signaling pathway (AID 1346859; active means well fitted activation curve with a large enough effect in the signal ratio in the repeat runs, not every such curve was filed as active; the % refers to the signal ratio; further: series mostly up to about 77 µM). Put shortly:
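SBE-bla HEK293T cells plated overnight, then compound exposure for 5 h at 37 C. Beta-lactamase reporter read with LiveBLAzer B/G FRET substrate after 2 h at room temperature, fluorescence at 405 nm excitation, 460/530 nm emission.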

Assay [14] addresses Thyrotropin-releasing hormone receptor (Homo sapiens) (UniProt P34981). Nature of the assay: qHTS assay to identify small molecule agonists of the thyrotropin-releasing hormone receptor (TRHR) signaling pathway (AID 1346891; calls by dose curve; further: series mostly up to about 58 µM). Put shortly: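 HEK293 cells expressing TRHR plated 18 h at 37 C/5% CO2, calcium dye-loaded 2 h at 37 C, then compound added (agonist mode); kinetic calcium fluorescence read 3 min at 1 s intervals; 15 concentrations in triplicate.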

Assay [15] can be described thus: Human pregnane X receptor (PXR) small molecule agonists, qHTS cell viability counter screen (AID 1346977). Further: nearly all actives have a fitted effect of over 50% in size. Further: potency means the concentration at half of the fitted maximal effect. Put shortly: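 PXR-Luc HepG2 cells (2,000/well, 5% charcoal-stripped FBS) preincubated 5 hr, then exposed to compounds 24 hr at 37 C. Viability read in the same wells by CellTiter-Fluor fluorescence, reagent added at 23 hr, 1 hr incubation.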
The nature of assay [16]: Caspase-3/7 induction in HepG2 cells by small molecules, qHTS assay (AID 1346978). Further: nearly all actives have a fitted effect of over 15% in size. Further: potency means the concentration at half of the fitted maximal effect. In a few lines: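 Caspase-3/7 induction was measured by Caspase-Glo 3/7 luminescence (30 min, room temperature) after a 17 hr compound exposure of wild-type HepG2 cells seeded at 2,000 per well and pre-incubated 5 hr.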
The nature of assay [17]: qHTS assay to identify small molecule agonists or antagonists of the thyroid stimulating hormone receptor (TSHR) signaling pathway - wild type cell line counter screen (AID 1259384; calls by dose curve). Put shortly:
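Counter screen in untransfected Hek293: compounds (15-point titration, triplicate) plus phosphodiesterase inhibitor Ro20-1724 added after 18 h plating; 30 min RT. Intracellular cAMP via competitive d2/cryptate immunoassay, 1 h incubation.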

The target in assay [18] is Thyrotropin receptor (Homo sapiens) (UniProt P16473). Nature of the assay: qHTS assay to identify small molecule antagonists of the thyroid stimulating hormone receptor (TSHR) signaling pathway (AID 1259385; calls by dose curve; further: nearly all actives have a fitted effect of over 20% in size). Put shortly:
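Antagonist mode: compound-treated TSHR-expressing HEK293 cells were stimulated with 1.5 ng/mL TSH (final) in presence of Ro20-1724 for 30 min at RT. HTRF cAMP detection after 1 h; each compound tested at 15 concentrations, triplicate.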

In assay [19] the target is Thyrotropin-releasing hormone receptor (Homo sapiens) (UniProt P34981). Nature of the assay: qHTS assay to identify small molecule antagonists of the thyrotropin-releasing hormone receptor (TRHR) signaling pathway (AID 1346877; active means well fitted inhibition curve with a large enough effect in the repeat runs, not every such curve was filed as active; further: series mostly up to about 51 µM). Put shortly:
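TRHR-expressing HEK293 cells were seeded, cultured 18 h at 37 °C, then loaded with calcium dye for 2 h. Compounds were pre-incubated 5 min at room temperature before 1 nM TRH (final) was added, and kinetic fluorescence was recorded for 3 min.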

For assay [20], the target named is Androgen receptor (Homo sapiens) (UniProt P10275). As to the kind of experiment: qHTS assay to identify small molecule agonists of the androgen receptor (AR) signaling pathway in the presence of an antagonist (AID 1259381; calls by dose curve; further: nearly all actives have a fitted effect of over 15% in size). Put shortly:
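MDA-kb2 human breast carcinoma cells carrying an MMTV-luciferase reporter (AR- and GR-responsive) were treated with compounds at 15 concentrations plus 3.0uM final nilutamide for 16hr at 37C without CO2; luminescence was read after ONE-Glo addition.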

The structures appear in SMILES notation. “And” between values parts separate entries of the source, which are not always exact repeats. Identical values can stand only once. Records with an inconclusive call do not appear. A structure can be active in one record and inactive in another. The source made the active and inactive calls. Unless noted, the call rests on the fitted dose curve; in most records, active means well fitted curve in the direction sought with a large enough effect in the repeat runs; inconclusive means weak or mixed curves; inactive means no such curve, though single readings can be large; an effect the other way counts as inactive or inconclusive.
On the % scale 0 is the no-effect control and ±100 the full control effect.

Chain of Estrogen receptor (Homo sapiens) (P03372 whole entry, looked up): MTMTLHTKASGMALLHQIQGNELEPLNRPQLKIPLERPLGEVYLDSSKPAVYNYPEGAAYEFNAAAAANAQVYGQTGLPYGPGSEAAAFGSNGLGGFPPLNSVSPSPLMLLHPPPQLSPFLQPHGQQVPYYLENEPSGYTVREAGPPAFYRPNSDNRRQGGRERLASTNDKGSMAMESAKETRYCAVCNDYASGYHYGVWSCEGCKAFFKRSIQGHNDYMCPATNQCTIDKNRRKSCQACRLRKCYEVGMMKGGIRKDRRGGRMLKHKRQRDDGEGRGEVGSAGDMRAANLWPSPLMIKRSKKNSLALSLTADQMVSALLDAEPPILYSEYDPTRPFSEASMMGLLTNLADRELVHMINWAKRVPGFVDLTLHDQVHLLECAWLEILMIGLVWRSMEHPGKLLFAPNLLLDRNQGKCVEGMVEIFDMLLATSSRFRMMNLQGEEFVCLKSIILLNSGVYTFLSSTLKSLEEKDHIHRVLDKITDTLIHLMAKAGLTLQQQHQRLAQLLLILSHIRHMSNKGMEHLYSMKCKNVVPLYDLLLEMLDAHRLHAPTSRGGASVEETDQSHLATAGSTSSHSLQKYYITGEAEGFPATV
Chain of Thyrotropin-releasing hormone receptor (Homo sapiens) (P34981 whole entry, looked up): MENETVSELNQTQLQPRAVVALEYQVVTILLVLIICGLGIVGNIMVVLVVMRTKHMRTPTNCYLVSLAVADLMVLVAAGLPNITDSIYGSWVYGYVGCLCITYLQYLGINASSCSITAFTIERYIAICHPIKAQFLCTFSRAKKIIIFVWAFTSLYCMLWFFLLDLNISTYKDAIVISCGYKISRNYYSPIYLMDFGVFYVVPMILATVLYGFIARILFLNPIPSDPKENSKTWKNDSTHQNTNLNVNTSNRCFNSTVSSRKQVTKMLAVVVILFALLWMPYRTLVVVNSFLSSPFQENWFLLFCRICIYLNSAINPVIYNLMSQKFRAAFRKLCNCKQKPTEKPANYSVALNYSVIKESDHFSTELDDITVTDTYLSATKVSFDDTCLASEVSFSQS
Chain of Thyrotropin receptor (Homo sapiens) (P16473 whole entry, looked up): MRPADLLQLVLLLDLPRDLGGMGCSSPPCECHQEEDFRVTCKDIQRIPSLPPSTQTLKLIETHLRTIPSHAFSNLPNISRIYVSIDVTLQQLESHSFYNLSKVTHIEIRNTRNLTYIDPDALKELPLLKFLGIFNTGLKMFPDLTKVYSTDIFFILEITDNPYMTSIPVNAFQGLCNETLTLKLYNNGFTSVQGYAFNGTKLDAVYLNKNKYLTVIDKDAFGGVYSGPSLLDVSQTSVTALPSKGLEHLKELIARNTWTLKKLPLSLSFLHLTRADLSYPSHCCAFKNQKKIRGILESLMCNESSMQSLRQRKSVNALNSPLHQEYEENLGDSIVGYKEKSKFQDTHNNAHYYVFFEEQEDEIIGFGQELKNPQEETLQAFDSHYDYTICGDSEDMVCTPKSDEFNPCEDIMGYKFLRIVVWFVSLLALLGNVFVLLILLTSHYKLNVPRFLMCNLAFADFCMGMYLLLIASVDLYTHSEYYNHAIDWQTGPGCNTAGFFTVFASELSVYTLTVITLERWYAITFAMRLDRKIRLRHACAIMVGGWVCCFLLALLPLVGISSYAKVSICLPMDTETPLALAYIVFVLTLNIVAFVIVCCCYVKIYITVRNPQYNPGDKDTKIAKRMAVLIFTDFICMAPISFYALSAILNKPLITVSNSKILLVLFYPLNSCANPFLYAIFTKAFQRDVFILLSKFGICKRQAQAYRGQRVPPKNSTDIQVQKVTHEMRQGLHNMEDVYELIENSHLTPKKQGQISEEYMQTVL
Chain of Estrogen receptor beta (Homo sapiens) (Q92731 whole entry, looked up): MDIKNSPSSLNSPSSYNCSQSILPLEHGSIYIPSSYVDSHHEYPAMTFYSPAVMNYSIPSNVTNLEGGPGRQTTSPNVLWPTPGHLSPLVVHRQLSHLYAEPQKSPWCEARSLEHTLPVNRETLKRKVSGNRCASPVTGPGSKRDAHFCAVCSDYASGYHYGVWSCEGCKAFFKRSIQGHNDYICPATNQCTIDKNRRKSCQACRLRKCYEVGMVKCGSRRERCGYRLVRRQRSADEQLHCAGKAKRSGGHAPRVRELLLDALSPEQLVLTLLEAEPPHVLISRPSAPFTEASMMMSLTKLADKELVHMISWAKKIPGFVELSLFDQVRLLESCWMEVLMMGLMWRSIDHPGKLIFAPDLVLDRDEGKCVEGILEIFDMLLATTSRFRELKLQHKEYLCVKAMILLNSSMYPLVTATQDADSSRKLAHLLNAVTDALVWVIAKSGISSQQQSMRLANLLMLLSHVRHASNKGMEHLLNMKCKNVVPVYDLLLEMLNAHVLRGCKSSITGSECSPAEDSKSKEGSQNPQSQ
Chain of Androgen receptor (Homo sapiens) (P10275 whole entry, looked up): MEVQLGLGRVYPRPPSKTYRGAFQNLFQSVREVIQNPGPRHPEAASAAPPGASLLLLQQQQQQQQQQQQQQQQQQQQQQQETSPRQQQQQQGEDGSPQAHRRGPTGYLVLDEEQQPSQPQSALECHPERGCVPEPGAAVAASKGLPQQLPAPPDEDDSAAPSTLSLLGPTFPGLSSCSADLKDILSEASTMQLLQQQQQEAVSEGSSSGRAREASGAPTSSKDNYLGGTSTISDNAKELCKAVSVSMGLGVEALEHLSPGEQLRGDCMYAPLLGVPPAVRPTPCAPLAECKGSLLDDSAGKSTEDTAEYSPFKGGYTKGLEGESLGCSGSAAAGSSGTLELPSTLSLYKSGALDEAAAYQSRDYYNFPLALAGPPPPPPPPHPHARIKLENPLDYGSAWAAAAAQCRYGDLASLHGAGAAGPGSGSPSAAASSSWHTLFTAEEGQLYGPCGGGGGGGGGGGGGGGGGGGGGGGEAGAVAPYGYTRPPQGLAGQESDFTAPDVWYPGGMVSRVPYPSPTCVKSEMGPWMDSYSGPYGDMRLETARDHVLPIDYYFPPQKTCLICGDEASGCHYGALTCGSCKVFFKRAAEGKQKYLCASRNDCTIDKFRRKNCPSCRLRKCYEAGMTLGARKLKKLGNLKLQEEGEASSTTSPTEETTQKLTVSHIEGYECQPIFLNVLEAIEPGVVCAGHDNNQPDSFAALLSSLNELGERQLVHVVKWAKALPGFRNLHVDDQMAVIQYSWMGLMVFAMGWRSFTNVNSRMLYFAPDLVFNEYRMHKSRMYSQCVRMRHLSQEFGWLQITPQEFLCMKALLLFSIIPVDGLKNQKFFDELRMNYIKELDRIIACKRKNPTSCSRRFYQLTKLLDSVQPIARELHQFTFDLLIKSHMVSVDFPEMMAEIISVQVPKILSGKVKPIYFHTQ

As to `C1CCC2CCCCC2C1` (stereo unspecified), the Potency entry in [1], in [2], in assay [3], in assay [4], in assay [5] and in assay [6] was “inactive” throughout. For the same compound, the Potency result in assay [7], in assay [8], in [9], in assay [10], in assay [11] and in [12] was “inactive” in each case. Also, the Potency result in assay [14], in [15] and in assay [16] was “inactive” throughout. The call in [13] was inactive.

Consider `Brc1c(Br)c(Br)c(Oc2c(Br)c(Br)c(Br)c(Br)c2Br)c(Br)c1Br`, for which the activity, negative = inhibition in [1] is -4.25% [at 19 µM] (inactive); in [19], 2.65% [at 10.5 µM] (inactive). Besides, the activity change, negative = cytotoxicity in [2] is 4.12% [at 19 µM] (inactive); in assay [3] it was -3.73% [at 19 µM] (inactive); in [4], 4.03% [at 19 µM] (inactive); in assay [6], -0.0832% [at 19 µM] (inactive); in [9], -6.81% [at 18.9 µM] (inactive); in assay [10] it was -0.672% [at 19 µM] (inactive). In addition, the activity change, negative = cytotoxicity in assay [15] was 1.58% [at 19 µM] (inactive). Moreover, the cAMP activity change in assay [17] is -3.73% [at 18.9 µM] (inactive). Further, the activity change, negative = inhibition in assay [18] was 0.486% [at 19 µM] (inactive); in assay [8], 0.347% [at 18.9 µM] (inactive). Moreover, the figures for the activation in assay [7], in assay [13] and in assay [14] were -1.27% [at 19 µM] (inactive), 4.57% [at 15.8 µM] (inactive) and -0.444% [at 11.8 µM] (inactive), respectively. The viability change, negative = cytotoxic in assay [11] was 12.3% [at 15.8 µM] (inactive). For the same compound, in [16], the caspase activation was -0.566% [at 19 µM] (inactive).

Take `N#CCCO`: the Potency entry in [1], in [2], in [3], in assay [20], in assay [5] and in assay [6] was “inactive” each time. For the same compound, the Potency result in assay [7], in [8], in [9], in [10], in [11] and in [12] was “inactive” each time. In addition, the Potency result in [14], in [15] and in assay [16] was “inactive” throughout. Also, the result in [13] was inactive.

For the compound `CC(C)[C@H](C(=O)OC(C#N)c1cccc(Oc2ccccc2)c1)c1ccc(OC(F)F)cc1` (stereo partly specified), the Potency entry in assay [1], in assay [2], in [3], in assay [4], in assay [18] and in [6] was “inactive” each time. Besides, the Potency result in [7], in assay [11], in [12], in [19], in [14] and in assay [15] was “inactive” each time. In addition, the Potency entry in assay [16] is “inactive”. Further, the compound was classed as inactive in [17] and in assay [13].

For `CC(C)CC(C)N` (stereo unspecified), the Potency entry in assay [1], in assay [2], in assay [3], in assay [4], in assay [5] and in assay [18] was “inactive” each time. The Potency entry in [6], in assay [7], in [8], in [9], in [10] and in [11] was “inactive” throughout. In addition, the Potency entry in assay [12], in assay [14], in assay [15] and in assay [16] was “inactive” throughout. Also, the compound was called inactive in assay [17] and in assay [13].

As to `CC1(C)C(/C=C(\Cl)C(F)(F)F)C1C(=O)OC(C#N)c1cccc(Oc2ccccc2)c1` (stereo unspecified), the Potency result in assay [1], in assay [2], in [3], in assay [4], in assay [18] and in assay [6] was “inactive” each time. Further, the Potency result in [7], in assay [9], in assay [11], in assay [12], in assay [19] and in assay [14] was “inactive” in each case. Also, in assay [16], the Potency result is “inactive”. The compound was classed as inactive in assay [17] and in assay [13].

Regarding `O=c1[nH]c2ccccc2n1C1CCN(CCCC(c2ccc(F)cc2)c2ccc(F)cc2)CC1`, the Potency in assay [1] was 17.2 µM (active); in assay [2], 24.3 µM (active); in [3] it was 27.3 µM (active) and 21.1 µM (active); in assay [4], 30.6 µM (active) and 29.8 µM (active); in assay [6] it was 54.5 µM (active); in assay [8], 26.6 µM (active). In addition, the Potency is 30.6 µM (active) in assay [9]; 49 µM (active) and inactive in assay [12]; 21.7 µM (active) and 26.6 µM (active) in assay [15]; 61.1 µM (active) in assay [16]. Moreover, the Potency result in assay [5] and in [18] was “inactive” throughout. Moreover, the call in assay [17] and in [13] was inactive.

These data come from PubChem BioAssay (Tox21).
